The test has as its system Caenorhabditis elegans L1 (N2). The test can be described thus: survival and reproduction score of C. elegans L1 (0: 0-10 living worms, 1: 11-20, 2: 21-50, 3: >50, 4: overgrown) (score 0-4); higher = more worms, less nematicidal, active = 1 or less; extreme values may be limits of the assay. As to conditions: 60 µM; 6 days; temperature: 20 °C. The method in brief: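 Each 96-well well received about 20 synchronized N2 L1 worms of C. elegans, E. coli HB101 and liquid NGM, plus compound pinned to 60 µM final (0.6% v/v DMSO). Sealed plates were incubated with shaking at 200 rpm, 20 °C, for 6 days. Survival and reproduction were rated under a dissection microscope as an ordinal score of living worms per well, averaged across biological replicates. The scale spanned 0 (0–10 worms) to 4 (overgrown, starved), and there were two replicates.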
For `CCOc1cc(-c2nc(-c3ccc(C)nc3OCC)no2)cc(OCC)c1OCC`, the “survival and reproduction score” value is 4 (inactive).
For `CCN(Cc1ccccc1)C(=O)c1ccccc1-c1nc(-c2cccc(C)c2)no1`, the “survival and reproduction score” value was 4 (inactive).
For `Cc1ccc(OCc2nc(-c3ccccc3)no2)cc1C`, the “survival and reproduction score” value was 4 (inactive).
With `CCC(=O)Nc1ccccc1-c1nc(-c2ccncc2)no1`, the “survival and reproduction score” value was 1 (active).
On to `Clc1ccccc1-c1noc(-c2ccncc2)n1`, for which the “survival and reproduction score” value was 4 (inactive).
Turning to `Cc1ccccc1OCc1nc(-c2ccc(F)cc2)no1`, the “survival and reproduction score” value was 4 (inactive).
As to `Cc1ccc(OC(C)c2nc(-c3ccncc3)no2)cc1C` (centres undefined), the “survival and reproduction score” value is 4 (inactive).
In the case of `CC(C)c1ccc(OCc2nc(-c3ccncc3)no2)c(Br)c1` it was 4 (inactive); in that of `O=C(CSc1nnc(-c2ccco2)o1)Nc1cccc(Cl)c1Cl`, 4 (inactive).
Take `C#CCOc1ccc(-c2nc(-c3ccccc3)no2)cc1`: the “survival and reproduction score” value is 0 (active).
In the case of `COc1ccc(Cl)cc1-c1noc(-c2ccccc2C)n1` it was 4 (inactive); in that of `COc1ccc(Cl)cc1-c1noc(COc2ccc(Cl)cc2)n1`, 4 (inactive).
Turning to `Cc1ccccc1-c1nc(-c2ccc(Cl)cc2)no1`, the “survival and reproduction score” value was 0 (active).
Consider `CC(=O)Nc1ccc(-c2nc(-c3ccccc3)no2)cc1`, for which the “survival and reproduction score” value was 4 (inactive).
In the case of `Clc1ccc(OCc2nc(-c3ccccc3)no2)cc1` it was 4 (inactive); in that of `CC(C)(C)NC(=O)CSc1nnc(-c2ccc(C(C)(C)C)cc2)o1`, 4 (inactive); in that of `N#Cc1ccccc1CSc1nnc(-c2ccco2)o1`, 4 (inactive).
Turning to `N#Cc1ccccc1CSc1nnc(-c2ccccc2)o1`, the “survival and reproduction score” value is 4 (inactive).
For `Cc1ccc(-c2noc(-c3ccc(-n4nncc4C)cc3)n2)cc1`, the “survival and reproduction score” value is 4 (inactive).
Regarding `N#Cc1ccc(OCc2nc(-c3cccs3)no2)cc1`, the “survival and reproduction score” value is 4 (inactive).
To `Cc1ccc(NC(=O)CSc2nnc(-c3ccco3)o2)cc1Br` belongs 4 (inactive); to `O=C(CSc1nnc(-c2ccncc2)o1)Nc1cccc(Cl)c1Cl`, 4 (inactive); to `COc1cccc(-c2noc(COc3cc(C)cc(C)c3)n2)c1`, 4 (inactive).
For the molecule `Cc1ccccc1OCc1nc(-c2ccc(Br)cc2)no1`, the “survival and reproduction score” value was 4 (inactive).
To `COc1ccc(C(=O)CSc2nnc(-c3cccc4ccccc34)o2)cc1` belongs 4 (inactive).
As for `O=C(CSc1nnc(-c2ccccc2)o1)NC1CCCCC1`, the “survival and reproduction score” value is 4 (inactive).
With `Cc1ccccc1-c1nc(-c2ccccc2Cl)no1`, the “survival and reproduction score” value is 0 (active).
In the case of `c1ccc(-c2noc(-c3cccs3)n2)cc1` [tioxazafen], the “survival and reproduction score” value was 0 (active).
Consider `Clc1ccc(-c2noc(-c3ccccc3Br)n2)cc1`, for which the “survival and reproduction score” value is 3 (inactive).
As to `CCc1ccc(OCc2nc(-c3ccccn3)no2)cc1`, the “survival and reproduction score” value is 3 (inactive).
Take `COc1cccc(-c2noc(COc3ccc(C)cc3C)n2)c1`: the “survival and reproduction score” value is 4 (inactive).
Take `CCN(CC)C(=O)CSc1nnc(-c2ccc(Cl)cc2Cl)o1`: the “survival and reproduction score” value is 4 (inactive).
On to `Clc1cccc(-c2nc(-c3ccc4c(c3)OCO4)no2)c1`, for which the “survival and reproduction score” value is 4 (inactive).
Take `Cc1cccc(-c2noc(-c3cccc(Br)c3)n2)c1`: the “survival and reproduction score” value is 4 (inactive).
On to `CCOc1cc(-c2nc(-c3ccccc3C)no2)cc(OCC)c1OCC`, for which the “survival and reproduction score” value is 4 (inactive).
For `C=CCOc1cccc(-c2nc(-c3cccnc3)no2)c1`, the “survival and reproduction score” value was 0 (active).
For the molecule `CCCOc1ccc(-c2nc(-c3cccnc3)no2)cc1`, the “survival and reproduction score” value was 0 (active).
As for `COc1ccc(Cl)cc1-c1nc(-c2ccccc2C)no1`, the “survival and reproduction score” value is 4 (inactive).
To `C=C(C)COc1ccc(-c2nc(-c3cccnc3)no2)cc1` belongs 3 (inactive).

For the origin of these results see the supplement of paper PMC11219838.
